CCT modulator = cytosolic chaperonin activity modulation; purified chaperonin ATPase assay, HTRF ADP detection, 30 min; activity change, % (test concentration not listed), hits read low; hit rate 0.3% among 360,000; in the data active = activity change below about -30%
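We incubate TRiC, 40 or 20 nM final, with library compounds at 76 uM and 10 uM ATP for 30 min at 37 °C. ADP formed is detected with Transcreener HTRF reagents after 30 min at room temperature.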
CtBP-E1A inh = CtBP/E1A binding inhibition | AlphaScreen GST-E1A/His-CtBP binding, 1536-well; stronger effect = lower value | activity change, % (concentration not given with the values) | hit rate 0.49% among 340,000
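GST-E1A and His-tagged CtBP (125 nM each as 5X stock) were preincubated with pin-transferred compound for 2 h at 37 °C in the dark, then glutathione donor and nickel acceptor beads were added for 1 h before AlphaScreen reading.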
PI4K2A inh = PI4K2A (human) kinase inhibition. Q9BTU6. purified PI4K2A, ADP-Glo luminescence, 1 h; stronger effect = lower value. activity change, negative = inhibition, % at 76.9 µM. hit rate 0.13% among 420,000. AID 1346378; in the data active = activity change below about -50%; inconclusive = mostly about -30% to -49%;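 also: -100% = wells without enzyme as full effect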
Target sequence (Q9BTU6 whole entry, looked up): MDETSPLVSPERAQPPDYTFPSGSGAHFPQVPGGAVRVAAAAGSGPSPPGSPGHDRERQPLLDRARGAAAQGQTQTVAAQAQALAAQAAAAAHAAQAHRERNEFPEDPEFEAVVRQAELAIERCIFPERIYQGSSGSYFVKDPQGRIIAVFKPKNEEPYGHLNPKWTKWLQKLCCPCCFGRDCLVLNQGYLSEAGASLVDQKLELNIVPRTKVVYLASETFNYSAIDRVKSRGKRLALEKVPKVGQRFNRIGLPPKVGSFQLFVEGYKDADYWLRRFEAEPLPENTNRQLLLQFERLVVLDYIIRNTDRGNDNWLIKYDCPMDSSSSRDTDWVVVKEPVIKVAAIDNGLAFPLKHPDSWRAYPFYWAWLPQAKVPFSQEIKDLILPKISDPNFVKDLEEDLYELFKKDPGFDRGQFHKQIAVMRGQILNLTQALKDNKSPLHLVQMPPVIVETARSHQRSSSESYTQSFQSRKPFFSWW
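Compounds are screened against recombinant PI4K2A using PI as substrate and ATP, the latter dispensed at 300 microM. Reactions run one hour at ambient temperature before ADP-Glo detection; full inhibition defined by wells lacking enzyme.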
Eya2 phos inh = inhibitors of human Eya2 phosphatase activity. O00167. recombinant Eya2, OMFP fluorescence dephosphorylation (OMFP is methylfluorescein phosphate). Potency, µM (top dose mostly 76.9 µM), inactives show at the highest dose activity, negative = inhibition, actives largely listed as inhibitors. hit rate 0.006% among 330,000. AID 488837; active = well fitted inhibition curve with a large enough effect; inconclusive = small, poorly fitted or top-dose-only effect, or effect the other way; also: potency is read from the fitted curve at half-maximal effect
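Eya2 protein (added as 0.2 uM solution) was preincubated with compound for 10 min at ambient temperature in 50 mM HEPES pH 7.5, 50 mM NaCl, 5 uM MgCl2, 0.05% BSA, 1 mM DTT. OMFP (added at 50 uM) then reacted 10 min; fluorescence read at 485/525 nm.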
Six1-Eya2 blk = inhibitors of human Six1/Eya2 interaction; hit rate 0.56% among 360,000; activity change, % (concentration not given with the values); AlphaScreen GST-Six1/His-Eya2 binding, biochemical; stronger effect = lower value
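Six1/Eya2 binding was read as AlphaScreen signal after compounds were pinned into GST-Six1 plus His-tagged Eya2 (5X stock 250/500 nM) in pH 8.0 Tris/NaCl/TCEP buffer, beads added, then incubated 1 h, 37 C, dark.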
* = called active by the depositor; ? = inconclusive; nt = not tested or not shown; ! = repeats disagree. In the library only some 0.97% were active in any assay of this set; here they are far more common. Rule as the data show it, unless noted: active = activity change below about -65%; inconclusive = mostly about -30% to -63%; inactive = weaker than that. Unless noted, % is scaled to controls: 0 for no effect and ±100 for the full control effect.

SMILES	CCT modulator	CtBP-E1A inh	PI4K2A inh	Eya2 phos inh	Six1-Eya2 blk
O=C(Cc1ccc(S(=O)(=O)N2CCOCC2)s1)N1CCN(c2cccc(C(F)(F)F)c2)CC1	0	-5	-1	-5%	5
CCc1nnc(N/N=C/c2c(Cl)cccc2Cl)n1N	-1	-5	-25	5%	2
O=S(=O)(c1ccc(Cl)cc1)c1nc(-c2ccco2)oc1SCc1ccccc1F	nt	nt	3	nt	nt
Cc1ccc2c(c1)/C(=C/c1ccc(F)cc1)C(=O)N2	0	nt	1	-9%	-1
CCOCCCn1c(SCC(=O)NC2CCCCC2)nc2ccccc2c1=O	-86*	4	-4	nt	4
C[C@@H]1ON(C)[C@H]2C[C@H]3c4[nH]c5ccc(-c6ccc7c(c6)OCO7)cc5c4CCN3C[C@@H]12	-73*	-29	5	nt	?
Cn1nc(C(=O)Nc2nc(-c3ccccn3)cs2)c2ccccc2c1=O	0	-91*	-3	14%	-91*
NC(CCc1ccccc1)c1csc(Nc2cnccn2)n1 (configuration not stated)	-1	-67*	-2	nt	?
O=c1[nH]c2cc(Cl)ccc2n(CCNc2ncc(C(F)(F)F)cc2Cl)c1=O	-67*	-1	-2	10%	3
COCCCNC(=S)NNC(=O)c1csc(C)n1	1	nt	1	9%	-78*
Cc1ccc(/C=N/Nc2nnc(Cc3ccccc3)c(=O)[nH]2)o1	3	?	-5	10%	-26
COc1cc(/C=C/[N+](=O)[O-])ccc1OC(=O)/C=C/c1ccc(F)cc1	-3	-90*	5	-13%	?
Oc1cccc(/C=N/NC(=S)NCCN2CCOCC2)c1O	-1	-94*	-11	3%	-69*
COc1ccc(NC(=O)c2csc3c2CCCC3)cc1	-3	4	-61*	-12%	0
Cc1cc(/C=N/NC(N)=S)c(O)c(/C=N/NC(N)=S)c1	0	-92*	-7	59%	-87*
Cc1nn(CC(=O)N2CCC(C)CC2)c(=O)c2cccn12	-55*	nt	-15	-1%	-11
COc1cccc(CNC(=O)CNS(=O)(=O)c2ccc3nc(C)sc3c2)c1	nt	nt	2	nt	nt
COCCCNC(=S)N/N=C/c1ccc(O)cc1	-2	nt	1	-8%	2
COc1ccc(OC)c(-c2c3cc(O)c(=O)cc-3oc3cc(O)c(O)cc23)c1	1	-26	-51*	?	?
O=C(O)c1[nH]n(-c2ccc(S(=O)(=O)O)cc2)c(=O)c1N=Nc1ccc(S(=O)(=O)O)cc1	nt	nt	0	nt	nt
COc1ccc(-c2nnc(SCC(=O)Nc3ccccc3OC)o2)cc1	-4	-9	0	-5%	-10
O=C(Nc1cccc(C(F)(F)F)c1)c1ccc2nc(-c3ccco3)c(-c3ccco3)nc2c1	0	?	-53*	0%	-77*
CCC1CCCCN1C(=O)c1ccc2c(c1)N(Cc1cccc(Cl)c1)C(=O)c1ccccc1S2(=O)=O (configuration not stated)	nt	nt	1	nt	nt
O=C(Nc1ccccc1C(=O)O)c1cccc(NC(=O)c2ccccc2Br)c1	-1	-10	-16	13%	-7
Nc1ccc(S(=O)(=O)Nc2nccc(/C=C/c3ccc([N+](=O)[O-])cc3)n2)cc1	-5	-29	-6	-18%	-16
SMILES	CCT modulator	CtBP-E1A inh	PI4K2A inh	Eya2 phos inh	Six1-Eya2 blk
COc1ccc(OC)c(NC2=NC3(CCCC3)N=C(N)N2)c1	1	?	0	-5%	-68*
c1ccc2[nH]c3cc4ncnc4cc3nc2c1	-3	-73*	-12	22%	?
O=[N+]([O-])c1ccc(/C=N/Nc2nc(NCc3ccccc3)nc(N3CCOCC3)n2)cc1	-11	nt	-2	-10%	1
O=C(Cn1cnc([N+](=O)[O-])n1)N/N=C/c1ccc(O)cc1O	-1	-96*	1	-3%	-92*
Cc1cc(Br)ccc1-n1[nH]c(C)c(C=Nc2cccc3nsnc23)c1=O	1	-16	-54*	12%	1
COc1cc2nc(Cl)nc(N)c2cc1OC	nt	nt	-4	nt	nt
Nc1ncnc(Nc2ccc(S(N)(=O)=O)cc2)n1	0	nt	-65*	?	-1
C[C@H](CO)N1C[C@H](C)[C@@H](CN(C)C(=O)Nc2ccccc2)Oc2ccc(NC(=O)Nc3ccc4c(c3)OCO4)cc2C1=O	-1	-65*	-2	-21%	?
O=C1c2cccc([N+](=O)[O-])c2C(=O)N1c1cccnc1	2	-8	14	3%	7
CCOC(=O)c1sc2nccc(OC)c2c1N=CNOC	0	4	-59*	-9%	-19
NNC(=O)CSc1cccc2cccnc12	0	9	2	-9%	-7
CCn1c(C)[n+](CC)c2ccc(C(=O)N(C)c3ccccc3)cc21	-33*	nt	1	7%	4
O=C1CCCc2cc(S(=O)(=O)N3CCCC(C(=O)Nc4ccc(F)c(Cl)c4)C3)ccc2N1 (configuration not stated)	nt	nt	3	nt	nt
COCCCNC(=O)/C(C#N)=C/c1c(N2CCN(C)CC2)nc2c(C)cccn2c1=O	0	12	1	8%	-3
Cc1ccc(Nc2ncnc3onc(C)c23)cc1Cl	nt	nt	-2	nt	nt
Cc1nc2cccc(C(=O)Oc3ccc([N+](=O)[O-])cc3)c2o1	0	-15	3	-24%	-82*
CC(=O)c1cccc(Nc2nc(-c3sc(C)nc3C)cs2)c1	1	?	1	-3%	?
O=C(CSc1ncc(-c2ccccc2)nn1)NCc1ccco1	-92*	-8	-4	-18%	-6
Cc1cccc2nc(-c3ccccn3)c(Nc3ccccc3)n12	nt	nt	-9	nt	nt
O=C(CNC(=O)C1COc2ccccc2O1)N/N=C\c1ccccc1Cl (configuration not stated)	-1	5	-1	-9%	6
O=C(O)c1cccc(Nc2nc(-c3cccnc3)nc3ccccc23)c1	0	?	-4	8%	-80*
COc1cc2c(cc1OC)-c1cc(=Nc3c(C)cc(C)cc3C)n(C)c(=O)n1CC2	nt	nt	-2	2%	nt
CCOc1ccc(S(=O)(=O)Nc2cccc(OC)c2)c2cccnc12	nt	nt	-7	nt	nt
COC(=O)c1ccc(Nc2cc(C)nc3ccc(C)cc23)cc1	-39*	-11	0	6%	-9
C#CCNC(=O)C[C@H]1C[C@@]2(C(=O)OC)C(=C[C@H](C(C)C)O[C@@H]2C2CC2)N(Cc2ccc3c(c2)OCO3)C1=O	nt	nt	1	nt	nt
CN(C)CCCCOc1ccc(Br)cc1Cl	-59*	0	-6	-2%	5
CSc1ccc(/C=N/Nc2nc(C)cc(=O)[nH]2)cc1	-1	?	2	-5%	-18
COc1cc(/C=C2\SC(=Nc3ccc(O)cc3)NC2=O)cc(OC)c1O	-2	-65*	1	?	?
COCCCN1C(=O)C(=O)/C(=C(/O)c2ccc(S(=O)(=O)N3CCCCC3)cc2)C1c1ccc(O)c(OC)c1 (configuration not stated)	-2	5	2	4%	2
COc1ccc(-n2nc3c(c2NC(=O)COc2ccccc2)CS(=O)(=O)C3)cc1	-1	1	4	-8%	0

Source: PubChem
